Inconclusive results are not listed. The source made the active and inactive calls. Calls come from the whole dose curve; as a rule, active = well fitted cell-killing curve with a large enough effect; inconclusive = small, poorly fitted or top-dose-only effect, or effect the other way; inactive = flat fitted curve, though single readings scatter.
What was measured:
Assay in all cases: Primary qHTS to identify gynecologic anti-cancer compounds using libraries of approved drugs and bioactive compounds (AID 1345084); note: nearly all actives have a fitted effect of over 55% in size
CAOV3 = details: Gynecologic cancer cell panel viability, ATPlite luminescence, 48 h; series mostly up to 57.5 µM
How it was run: (§1)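 Cytotoxicity screen measuring ATP content by luciferase luminescence. Each compound is applied at five concentrations for 48 h at 37 C with 5% CO2.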

CASKI = details: Gynecologic cancer cell panel viability, ATPlite luminescence, 48 h; series mostly up to 57.5 µM
How it was run: as §1

Es-2 = details: Gynecologic cancer cell panel viability, ATPlite luminescence, 48 h; series mostly up to 57.5 µM
How it was run: as §1

HeLa = details: Gynecologic cancer cell panel viability, ATPlite luminescence, 48 h; series mostly up to 57.5 µM
How it was run: as §1

Hek293T = details: Gynecologic cancer cell panel viability, ATPlite luminescence, 48 h, control line for the selectivity index; series mostly up to 57.5 µM
How it was run: as §1

JEG-3 = details: Gynecologic cancer cell panel viability, ATPlite luminescence, 48 h; series mostly up to 57.5 µM
How it was run: as §1

OV90 = details: Gynecologic cancer cell panel viability, ATPlite luminescence, 48 h; series mostly up to 57.5 µM
How it was run: as §1

PA-1 = details: Gynecologic cancer cell panel viability, ATPlite luminescence, 48 h; series mostly up to 57.5 µM
How it was run: as §1

SKOV3 = details: Gynecologic cancer cell panel viability, ATPlite luminescence, 48 h; series mostly up to 57.5 µM
How it was run: as §1

Tov-21-G = details: Gynecologic cancer cell panel viability, ATPlite luminescence, 48 h; series mostly up to 57.5 µM
How it was run: as §1

Tov112D = details: Gynecologic cancer cell panel viability, ATPlite luminescence, 48 h; series mostly up to 57.5 µM
How it was run: as §1
% is set by controls: 0 for no effect and ±100 for the full control effect.

CCOC(=O)[C@H](CCc1ccccc1)CC1(C(=O)N[C@H]2CCc3ccccc3N(CC(=O)O)C2=O)CCCC1
inactive: Potency (CAOV3) | Potency (CASKI) | Potency (Es-2) | Potency (HeLa) | Potency (Hek293T) | Potency (JEG-3) | Potency (OV90) | Potency (PA-1) | Potency (SKOV3) | Potency (Tov-21-G) | Potency (Tov112D)

CC(C)NC[C@H](O)COc1ccc(CCOCC2CC2)cc1
inactive: Potency (CAOV3) | Potency (CASKI) | Potency (Es-2) | Potency (HeLa) | Potency (Hek293T) | Potency (JEG-3) | Potency (OV90) | Potency (PA-1) | Potency (SKOV3) | Potency (Tov-21-G) | Potency (Tov112D)

CC12CCC3C(C)(C)C(O)CCC3(C)C1Cc1c(oc(C(=O)O)cc1=O)O2 (stereo not drawn)
inactive: Potency (CAOV3) | Potency (CASKI) | Potency (Es-2) | Potency (HeLa) | Potency (Hek293T) | Potency (JEG-3) | Potency (OV90) | Potency (PA-1) | Potency (SKOV3) | Potency (Tov-21-G) | Potency (Tov112D)

C/C=C/C=C/C=C/C(=O)O[C@@H]1[C@@H](OC)C2=C(C(=O)N(C(C)C(=O)O)C2)[C@@]2(C)CCCC(C)(C)[C@H]12 (stereo partly drawn)
inactive: Potency (CAOV3) | Potency (CASKI) | Potency (Es-2) | Potency (HeLa) | Potency (Hek293T) | Potency (JEG-3) | Potency (OV90) | Potency (PA-1) | Potency (SKOV3) | Potency (Tov-21-G) | Potency (Tov112D)

CC(O)(CC(=O)O)CC(=O)O[C@@H]1[C@@H](O)[C@H](OCCc2ccccc2)O[C@H](CO)[C@H]1O (stereo partly drawn)
inactive: Potency (CAOV3) | Potency (CASKI) | Potency (Es-2) | Potency (HeLa) | Potency (Hek293T) | Potency (JEG-3) | Potency (OV90) | Potency (PA-1) | Potency (SKOV3) | Potency (Tov-21-G) | Potency (Tov112D)

CCCCCCc1cccc(NC(=O)[C@H](N)CCP(=O)(O)O)c1
inactive: activity change, negative = cytotoxicity (CAOV3) 5.39% [at 11.6 µM] | activity change, negative = cytotoxicity (CASKI) 0.791% [at 11.6 µM] | activity change, negative = cytotoxicity (Es-2) 1.07% [at 11.6 µM] | activity change, negative = cytotoxicity (HeLa) 2.94% [at 11.6 µM] | activity change, negative = cytotoxicity (Hek293T) -0.817% [at 11.6 µM] | activity change, negative = cytotoxicity (JEG-3) 8.47% [at 11.6 µM] | activity change, negative = cytotoxicity (OV90) 3.38% [at 11.6 µM] | activity change, negative = cytotoxicity (PA-1) 2.71% [at 11.6 µM] | activity change, negative = cytotoxicity (SKOV3) -0.133% [at 11.6 µM] | activity change, negative = cytotoxicity (Tov-21-G) -2.84% [at 11.6 µM] | activity change, negative = cytotoxicity (Tov112D) 3.09% [at 11.6 µM]

CC1(C(=O)O)CCCC2(C)C1CCC13CC(CCC21)C1(CO)OC31 (stereo not drawn)
inactive: Potency (CAOV3) | Potency (CASKI) | Potency (Es-2) | Potency (HeLa) | Potency (Hek293T) | Potency (JEG-3) | Potency (OV90) | Potency (PA-1) | Potency (SKOV3) | Potency (Tov-21-G) | Potency (Tov112D)

C[C@H]1[C@H](C)CC[C@]2(C(=O)O[C@@H]3O[C@H](CO)[C@@H](O)[C@H](O)[C@H]3O)CC[C@]3(C(=O)O)C(=CCC4[C@@]5(C)CC[C@H](O[C@@H]6O[C@H](CO)[C@@H](O)[C@H](O)[C@H]6O)C(C)(C)C5CC[C@]43C)[C@H]12 (stereo partly drawn)
inactive: activity change, negative = cytotoxicity (CAOV3) 0.882% [at 11.6 µM] | activity change, negative = cytotoxicity (CASKI) 0.925% [at 11.6 µM] | activity change, negative = cytotoxicity (Es-2) -10.9% [at 11.6 µM] | activity change, negative = cytotoxicity (HeLa) 13.2% [at 11.6 µM] | activity change, negative = cytotoxicity (Hek293T) 3.39% [at 11.6 µM] | activity change, negative = cytotoxicity (JEG-3) 1.79% [at 11.6 µM] | activity change, negative = cytotoxicity (OV90) -4.18% [at 11.6 µM] | activity change, negative = cytotoxicity (PA-1) 5.91% [at 11.6 µM] | activity change, negative = cytotoxicity (SKOV3) 23.4% [at 11.6 µM] | activity change, negative = cytotoxicity (Tov-21-G) -3.54% [at 11.6 µM] | activity change, negative = cytotoxicity (Tov112D) 2.01% [at 11.6 µM]

CC(=C/C(=O)O)/C=C/[C@]1(O)[C@@]2(C)CO[C@]1(C)C[C@H](O[C@@H]1O[C@H](CO)[C@@H](O)[C@H](O)[C@H]1O)C2
inactive: Potency (CAOV3) | Potency (CASKI) | Potency (Es-2) | Potency (HeLa) | Potency (Hek293T) | Potency (JEG-3) | Potency (OV90) | Potency (PA-1) | Potency (SKOV3) | Potency (Tov-21-G) | Potency (Tov112D)

O=C(c1ccc(C#Cc2cccc(F)c2)cn1)N1CC2CC2C1 (stereo not drawn)
inactive: Potency (CAOV3) | Potency (CASKI) | Potency (Es-2) | Potency (HeLa) | Potency (Hek293T) | Potency (JEG-3) | Potency (OV90) | Potency (PA-1) | Potency (SKOV3) | Potency (Tov-21-G) | Potency (Tov112D)

CC1=CC(=O)CC(C)(CO[C@@H]2O[C@H](CO)[C@@H](O)[C@H](O)[C@H]2O)C1(O)/C=C/C(C)=C/C(=O)O (stereo partly drawn)
inactive: Potency (CAOV3) | Potency (CASKI) | Potency (Es-2) | Potency (HeLa) | Potency (Hek293T) | Potency (JEG-3) | Potency (OV90) | Potency (PA-1) | Potency (SKOV3) | Potency (Tov-21-G) | Potency (Tov112D)

OC[C@H]1O[C@@H](Oc2ccc(O)c3cccc(O)c23)[C@H](O)[C@@H](O)[C@@H]1O
inactive: Potency (CAOV3) | Potency (CASKI) | Potency (Es-2) | Potency (HeLa) | Potency (Hek293T) | Potency (JEG-3) | Potency (OV90) | Potency (PA-1) | Potency (SKOV3) | Potency (Tov-21-G) | Potency (Tov112D)

O=C(/C=C/c1ccc(O)cc1)OCC1=C[C@@H](O)[C@@H]2C=CO[C@@H](O[C@@H]3O[C@H](CO)[C@@H](O)[C@H](O)[C@H]3O)[C@H]12
inactive: Potency (CAOV3) | Potency (CASKI) | Potency (Es-2) | Potency (HeLa) | Potency (Hek293T) | Potency (JEG-3) | Potency (OV90) | Potency (PA-1) | Potency (SKOV3) | Potency (Tov-21-G) | Potency (Tov112D)
